From PubChem BioAssay (EPA / NIEHS)
Records with an inconclusive call do not appear. The source made the active and inactive calls. Rule for the calls, unless noted: active = hit-call score of the fitted dose curve at least 0.9, where 1 is the maximum; inconclusive = response in the unintended direction; inactive = score below 0.9.

Assays:
[1] = read-out: xenobiotic metabolism (CYP1A1), CYP1A1 (gene 1543); assay: CLD_CYP1A1_6hr: CellzDirect (CLD) Gene Expression Assay for xenobiotic metabolism (CYP1A1) at 6 hours (AID 2283661);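 for AC50: potency for transcript induction above DMSO vehicle baseline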
In short: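 Read-out 6 h post-dose: qNPA chemiluminescent quantitation of transcript induction against 0.2% DMSO. Cells were cultured primary human hepatocytes from two separate donor preparations; phase-contrast morphology annotated apparent cytotoxicity.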

[2] = Tanguay_ZF_120hpf_TR_legacy: (Legacy) Oregon State University Tanguay Lab 120 Hour Post-fertilization zebrafish Assay for Touch Response (AID 2283667)
In short: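 Binary touch-response endpoint in larvae at 120 hpf after static waterborne exposure from embryo stage (28°C, 0.64% DMSO vehicle, 5 uM trimethyltin chloride as positive control); embryos dead at 24 or 120 hpf excluded; fitted as gain versus DMSO.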

[3] = read-out: glucuronosyltransferase (UGT1A1), UGT1A1 (gene 54658); assay: CLD_UGT1A1_6hr: CellzDirect (CLD) Gene Expression Assay for glucuronosyltransferase (UGT1A1) at 6 hours (AID 2283672)
In short: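 UGT1A1 mRNA induction, read by quantitative nuclease protection assay, 6 h after dosing primary human hepatocytes (two donors, 0.2% DMSO vehicle). Gain of signal fitted relative to vehicle.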

[4] = read-out: xenobiotic metabolism (CYP1A1), CYP1A1 (gene 1543); assay: CLD_CYP1A1_24hr: CellzDirect (CLD) Gene Expression Assay for xenobiotic metabolism (CYP1A1) at 24 hours (AID 2283673);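 note: CYP1A1 mRNA level by quantitative nuclease protection with chemiluminescence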
In short: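 Transcript levels were read at 24 h by qNPA chemiluminescence in human liver primary cells. Cells got daily fresh dosing at multiple concentrations (vehicle 0.2% DMSO). Induction fitted upward against DMSO; phase-contrast cytotoxicity annotated.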

[5] = read-out: ABC Transporter (ABCB11), ABCB11 (gene 8647); assay: CLD_ABCB11_6hr: CellzDirect (CLD) Gene Expression Assay for ABC Transporter (ABCB11) at 6 hours (AID 2283675);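 note: hits raise ABCB11 mRNA level so AC50 marks induction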
In short: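 Read-out was ABCB11 mRNA gain of signal by quantitative nuclease protection assay, relative to 0.2% DMSO vehicle, 6 h post-dose. Cells were primary human hepatocytes from two donors, treated across multiple concentrations; phase-contrast cytotoxicity noted yes/no.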

[6] = CLD_ACTIN_6hr: CellzDirect (CLD) Gene Expression Assay for Baseline Control (Actin) at 6 hours (AID 2283676);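 note: active means increased actin mRNA relative to DMSO vehicle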
In short: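 Baseline actin transcript level measured by qNPA (S1 nuclease protection, chemiluminescence) in human hepatocyte cultures 6 h after chemical exposure; 0.2% DMSO vehicle as reference, cytotoxicity noted from morphology.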

[7] = read-out: Cytochrome P450 2C19 (Homo sapiens) (UniProt P33261); assay: CLD_CYP2C19_6hr: CellzDirect (CLD) Gene Expression Assay for xenobiotic metabolism (CYP2C19) at 6 hours (AID 2283678)
In short: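 CYP2C19 transcript induction was quantified by quantitative nuclease protection assay with chemiluminescent read-out, 6 h after dosing. Cells were primary human hepatocytes from two donor preparations, given fresh dosing solutions daily in 0.2% DMSO vehicle. Activity was relative to DMSO.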

[8] = CCTE_Padilla_ZF_144hpf_TERATOSCORE: (Legacy) CCTE's 144 Hour Post-fertilization zebrafish Assay Teratoscore, Padilla Lab (AID 2283679; active = hit-call score of the fitted dose curve at least 0.9, where 1 is the maximum; inactive = score below 0.9;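 for AC50: zebrafish embryos with chorions exposed by immersion from 6-8 hpf to 5 dpf with daily renewal; teratogenicity score from eye scoring of death hatching and malformations at 144 hpf; higher score means more developmental defects relative to DMSO baseline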)
In short: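 Larvae scored by eye at 144 hpf for death, hatching and malformations after a day in clean Hanks'. Before that, daily-renewed exposure at 80 uM (0.4% DMSO, 26C) from roughly 6-8 hpf through 5 dpf, 4 embryos per chemical.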

[9] = read-out: HMG-CoA synthase (HMGCS2), HMGCS2 (gene 3158); assay: CLD_HMGCS2_6hr: CellzDirect (CLD) Gene Expression Assay for HMG-CoA synthase (HMGCS2) at 6 hours (AID 2283682);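 note: actives raise HMGCS2 transcript above the 0.2% DMSO vehicle baseline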
In short: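 HMGCS2 transcript induction read by quantitative nuclease protection with chemiluminescence, 6 h after dosing of primary human hepatocytes. Baseline was 0.2% DMSO vehicle; phase-contrast morphology gave a yes/no cytotoxicity annotation.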

[10] = read-out: xenobiotic metabolism (CYP1A2), CYP1A2 (gene 1544); assay: CLD_CYP1A2_24hr: CellzDirect (CLD) Gene Expression Assay for xenobiotic metabolism (CYP1A2) at 24 hours (AID 2283683)
In short: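 CYP1A2 mRNA induction measured by quantitative nuclease protection (chemiluminescent) in human primary hepatocytes 24 h after multi-concentration chemical dosing with daily fresh solutions. DMSO (0.2%) baseline; positive-direction fitting; morphology-based cytotoxicity noted.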

[11] = read-out: ABC Transporter (ABCB1), ABCB1 (gene 5243); assay: CLD_ABCB1_24hr: CellzDirect (CLD) Gene Expression Assay for ABC Transporter (ABCB1) at 24 hours (AID 2283684)
In short: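 ABCB1 mRNA induction versus 0.2% DMSO vehicle was read by qNPA chemiluminescence at 24 h. Cultured human hepatocytes from two donor preparations received daily fresh dosing, and phase-contrast cytotoxicity calls were annotated alongside the data.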

[12] = read-out: Cytochrome P450 2B6 (Homo sapiens) (UniProt P20813); assay: CLD_CYP2B6_24hr: CellzDirect (CLD) Gene Expression Assay for xenobiotic metabolism (CYP2B6) at 24 hours (AID 2283686)
In short: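 qNPA chemiluminescent measurement of mRNA at 24 hours in human primary hepatocyte cultures from two donor preparations, with daily fresh dosing and 0.2% DMSO vehicle as baseline. Morphology-based cytotoxicity flagged yes/no.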

[13] = read-out: Cytochrome P450 2C19 (Homo sapiens) (UniProt P33261); assay: CLD_CYP2C19_24hr: CellzDirect (CLD) Gene Expression Assay for xenobiotic metabolism (CYP2C19) at 24 hours (AID 2283687);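 note: activity means mRNA induction above DMSO vehicle baseline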
In short: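 CYP2C19 mRNA was quantified by qNPA chemiluminescence after 24 h of daily dosing of cultured human primary hepatocytes from two donors; vehicle was 0.2% DMSO, and increases over DMSO baseline were fitted.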

[14] = read-out: Cytochrome P450 2C9 (Homo sapiens) (UniProt P11712); assay: CLD_CYP2C9_24hr: CellzDirect (CLD) Gene Expression Assay for xenobiotic metabolism (CYP2C9) at 24 hours (AID 2283688)
In short: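 Induction of CYP2C9 mRNA was quantified by quantitative nuclease protection assay (chemiluminescence), gain of signal versus 0.2% DMSO vehicle, 24 h after dosing. Human primary hepatocytes (two donors) received fresh chemical daily at multiple concentrations; morphology-based cytotoxicity flagged yes/no.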

[15] = read-out: Cytochrome P450 3A4 (Homo sapiens) (UniProt P08684); assay: CLD_CYP3A4_24hr: CellzDirect (CLD) Gene Expression Assay for xenobiotic metabolism (CYP3A4) at 24 hours (AID 2283689)
In short: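 CYP3A4 mRNA induction read by quantitative nuclease protection (chemiluminescence) 24 hr after dosing. Cultured human hepatocytes (two donor preparations) treated daily, vehicle 0.2% DMSO; phase-contrast morphology annotates cytotoxicity.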

[16] = read-out: organic anion transporter (SLCO1B1), SLCO1B1 (gene 10599); assay: CLD_SLCO1B1_24hr: CellzDirect (CLD) Gene Expression Assay for organic anion transporter (SLCO1B1) at 24 hours (AID 2283690)
In short: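 SLCO1B1 mRNA induction read at 24 h by quantitative nuclease protection assay (chemiluminescence), analyzed against DMSO baseline. Human hepatocyte cultures from separate donors received fresh dosing solutions daily; vehicle 0.2% DMSO; cytotoxicity flagged by phase-contrast morphology.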

[17] = read-out: Cytochrome P450 2B6 (Homo sapiens) (UniProt P20813); assay: CLD_CYP2B6_6hr: CellzDirect (CLD) Gene Expression Assay for xenobiotic metabolism (CYP2B6) at 6 hours (AID 2283677);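 note: actives raise CYP2B6 transcript above DMSO baseline so AC50 marks an inducer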
In short: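 CYP2B6 transcript levels, read by chemiluminescent qNPA, were fitted for increase versus DMSO baseline; cultured human liver hepatocytes from two donor preparations were harvested 6 h after exposure to test chemicals at multiple concentrations.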

Measured: AC50

Sequence of Cytochrome P450 2C19 (Homo sapiens) (P33261 whole entry, looked up): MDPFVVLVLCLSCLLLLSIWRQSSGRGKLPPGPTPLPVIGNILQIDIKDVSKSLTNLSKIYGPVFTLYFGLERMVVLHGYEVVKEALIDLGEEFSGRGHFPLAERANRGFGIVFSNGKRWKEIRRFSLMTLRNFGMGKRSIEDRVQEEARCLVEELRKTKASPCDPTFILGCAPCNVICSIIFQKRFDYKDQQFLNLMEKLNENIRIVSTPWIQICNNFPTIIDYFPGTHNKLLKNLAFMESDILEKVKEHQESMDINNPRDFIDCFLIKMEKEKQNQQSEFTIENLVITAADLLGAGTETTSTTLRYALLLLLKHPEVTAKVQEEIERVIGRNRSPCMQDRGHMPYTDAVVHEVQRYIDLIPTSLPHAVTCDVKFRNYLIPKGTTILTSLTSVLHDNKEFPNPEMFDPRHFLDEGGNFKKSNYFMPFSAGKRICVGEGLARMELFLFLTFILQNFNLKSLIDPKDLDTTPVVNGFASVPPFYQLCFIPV
Sequence of Cytochrome P450 3A4 (Homo sapiens) (P08684 whole entry, looked up): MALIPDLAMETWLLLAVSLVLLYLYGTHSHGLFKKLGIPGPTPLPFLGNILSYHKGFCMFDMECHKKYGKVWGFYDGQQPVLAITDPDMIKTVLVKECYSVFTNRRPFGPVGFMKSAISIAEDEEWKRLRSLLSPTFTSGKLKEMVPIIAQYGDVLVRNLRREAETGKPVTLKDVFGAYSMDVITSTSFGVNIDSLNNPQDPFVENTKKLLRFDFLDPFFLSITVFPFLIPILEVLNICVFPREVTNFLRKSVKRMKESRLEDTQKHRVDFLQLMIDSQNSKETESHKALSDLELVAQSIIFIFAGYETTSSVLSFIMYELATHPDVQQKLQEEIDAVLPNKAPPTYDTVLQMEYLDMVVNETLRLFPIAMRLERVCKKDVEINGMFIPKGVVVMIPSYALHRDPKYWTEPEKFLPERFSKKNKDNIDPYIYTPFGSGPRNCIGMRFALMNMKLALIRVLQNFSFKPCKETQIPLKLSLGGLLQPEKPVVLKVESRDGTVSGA

CCON=C(CC)C1=C(O)CC(c2c(C)cc(C)cc2C)CC1=O (stereo not drawn)
active: [8] 64200 nM
inactive: [1] | [2] | [3] | [4] | [5] | [6] | [7] | [9] | [10] | [11] | [12] | [13] | [14] | [15] | [16]

CCOC(=O)C(Cl)Cc1cc(-n2nc(C)n(C(F)F)c2=O)c(F)cc1Cl (stereo not drawn)
active: [1] 375 nM | [2] 17000 nM | [4] 390 nM | [8] 570 nM | [12] 6330 nM | [15] 20000 nM
inactive: [3] | [5] | [7] | [10] | [11] | [13] | [14]

Cc1ccc(-c2c(Cl)nc(C#N)n2S(=O)(=O)N(C)C)cc1
inactive: [2] | [5] | [6] | [7] | [9] | [11] | [15]
active: [1] 105 nM | [4] 8200 nM | [8] 5470 nM | [10] 521 nM

COc1ccc(C(c2ccc(OC)cc2)C(Cl)(Cl)Cl)cc1
active: [1] 15800 nM | [8] 1140 nM | [10] 20000 nM | [12] 7110 nM
inactive: [2] | [3] | [4] | [5] | [14] | [16]

CNC(=O)ON=CC(C)(C)SC
inactive: [3] | [6] | [10] | [11] | [12] | [13] | [14] | [15] | [16]
active: [1] 0.972 nM | [2] 21000 nM | [8] 65300 nM

CC(C)C1(C)N=C(c2nc3ccccc3cc2C(=O)O)NC1=O (stereo not drawn)
inactive: [1] | [2] | [3] | [4] | [6] | [7] | [8] | [9] | [10] | [12] | [13] | [15] | [16]

N#CC(CCc1ccc(Cl)cc1)(Cn1cncn1)c1ccccc1 (stereo not drawn)
active: [1] 1890 nM | [4] 2640 nM | [17] 446 nM | [8] 25800 nM | [10] 1240 nM | [12] 389 nM | [15] 1900 nM
inactive: [2] | [3] | [9] | [11] | [13] | [14]
